Compounds with a hit are over-represented: about 7.5% of the library has one in this group of screens.
HCV inhibitor – blocks hepatitis C virus; Huh7.5.1 HCVcc-Cre infection, luciferase reporter, 44 h; Potency, µM (top dose mostly 41.8 µM), inactives show top-dose activity change, negative = inhibition, actives largely listed as inhibitors; 340,000 compounds, 3.4% hits; AID 651820; further: potency means the concentration at half of the fitted maximal effect
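Compounds are dispensed onto cells plated 4 h earlier at 1,000 per well, with HCVcc-Cre virus (about 0.5 moi) added next. Following 44 h of culture, luminescent signal is measured for 15 sec after 15 min with substrate at room temperature.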
HCMV antiviral – human cytomegalovirus inhibition | HFF cells, HCMV-luciferase reporter, 72 h; active compounds read low | activity change, negative = inhibition, % at 57.5 µM | 410,000 compounds, 4.5% hits | AID 1259415; in the data active means activity change below about -60%; inconclusive means no clear call, values can overlap the other calls; inactive means above about -39%
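HFF cells seeded 16 h at 37C, treated with compounds, infected with luciferase-reporter HCMV at MOI 1 PFU/cell; luciferase read at 72 h post infection, normalized to buffer-only and Salinomycin controls.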
FMDV antiviral – foot and mouth disease virus antiviral activity. 410,000 compounds, 1.2% hits. Potency, µM (doses to about 57.9 µM), for the others: at the highest dose activity change, negative = inhibition, most hits filed as inhibitors. FMDV antiviral cell-based qHTS. AID 1159524; calls by dose curve; tested in HEK293T cells; further: read-out not given here; potency means the concentration at half of the fitted maximal effect; nearly all actives have a fitted effect of over 45% in size
VACV Venus inh – vaccinia inhibition (Venus reporter); Vaccinia virus Venus reporter expression, fluorescence; Potency, µM (top dose mostly 36.5 µM), inactives show top-dose activity change, negative = inhibition, most hits filed as inhibitors; 330,000 compounds, 0.46% hits; AID 720580; calls by dose curve; tested in A549 cells; further: potency means the concentration at half of the fitted maximal effect; nearly all actives have a fitted effect of over 30% in size
Giardia FBPA inh – blocks Giardia fructose-bisphosphate aldolase activity; A8B2U2; Potency, µM (doses to about 59.6 µM), for inactives: top-dose activity, negative = inhibition, usual class: inhibitors; purified Giardia FBPA; 290,000 compounds, 0.71% hits; further: potency means the concentration at half of the fitted maximal effect; nearly all actives have a fitted effect of over 55% in size
Target sequence (A8B2U2 whole entry, looked up): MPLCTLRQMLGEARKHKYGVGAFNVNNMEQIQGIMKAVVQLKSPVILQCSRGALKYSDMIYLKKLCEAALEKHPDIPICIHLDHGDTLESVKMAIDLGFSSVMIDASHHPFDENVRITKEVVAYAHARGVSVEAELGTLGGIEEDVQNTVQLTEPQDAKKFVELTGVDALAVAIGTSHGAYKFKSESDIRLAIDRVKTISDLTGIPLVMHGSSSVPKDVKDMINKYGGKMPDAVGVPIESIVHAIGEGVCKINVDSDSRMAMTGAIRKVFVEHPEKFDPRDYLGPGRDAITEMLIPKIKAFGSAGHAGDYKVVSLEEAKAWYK
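Giardia FBPA (40 nM reagent) was preincubated 10 min at RT with compound (up to 57.5 uM final), then substrate plus GAPDH/TPI/NAD/arsenate coupling system with diaphorase/resazurin was added; resorufin fluorescence (525/598 nm) was read after 20 min.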
Vaccinia mCherry – vaccinia inhibition (mCherry reporter) | AID 720579 | Vaccinia virus mCherry reporter infection, fluorescence | Potency, µM (doses to about 36.5 µM), for inactives: at the highest dose activity change, negative = inhibition, actives largely listed as inhibitors | 310,000 compounds, 0.63% hits; calls by dose curve; tested in A549 cells; further: potency means the concentration at half of the fitted maximal effect; nearly all actives have a fitted effect of over 35% in size
* marks the source's active call; other numbers are inactive results; [ ] = dose if it differs, or a comment. Unless noted, the call rests on the fitted dose curve; in most records, active means well fitted curve in the direction sought with a large enough effect; inconclusive means small, poorly fitted or top-dose-only effect, or another doubt; inactive means no such curve, though single readings can be large; an effect the other way counts as inactive or inconclusive. On the % scale 0 is the no-effect control and ±100 the full control effect.

Screening O=C1C=C2C=C[C@@H]3C[C@@]2(O1)[C@H]1CCCCN31 returned FMDV antiviral inconclusive, VACV Venus inh 14µM*, Giardia FBPA inh 2% and Vaccinia mCherry inconclusive.
For C[C@H](NC(=O)OC(C)(C)C)c1nnc(SCC(=O)c2ccc(Cl)cc2)o1 the results were HCV inhibitor inconclusive, HCMV antiviral -5, FMDV antiviral inconclusive and Giardia FBPA inh 9%.
Screening C[N+](C)(C)CC1CCCc2ccccc2C1=O (centres undefined) returned HCV inhibitor 11µM*, HCMV antiviral inconclusive, FMDV antiviral inconclusive, VACV Venus inh 0% and Vaccinia mCherry -9%.
O=S(=O)(CCSc1nc2ccccc2o1)c1nc2ccccc2s1 was read as HCV inhibitor 11µM*, HCMV antiviral 32, FMDV antiviral 16µM*, VACV Venus inh -23%, Giardia FBPA inh -23% and Vaccinia mCherry -12%.
Screening CC(=O)c1cn(CC(=O)Nc2c(C)cccc2C)c2ccccc12 returned HCV inhibitor 5.6µM*, HCMV antiviral -75*, FMDV antiviral inconclusive, VACV Venus inh inconclusive and Vaccinia mCherry inconclusive.
Screening COc1ccccc1/C=C/C(=O)N1CCOCC1 returned HCV inhibitor 4%, HCMV antiviral -72*, FMDV antiviral 1%, VACV Venus inh -3%, Giardia FBPA inh 8% and Vaccinia mCherry -6%.
For Cc1c(Cl)cccc1NC(=O)CCS(=O)(=O)c1ccc2c(c1)CC(=O)N2C the results were HCMV antiviral -13, FMDV antiviral -14%, VACV Venus inh -3% and Vaccinia mCherry -12%.
COc1cccc(CN2C(=O)COCc3cc(-c4cccc(CO)c4)ccc32)c1 was read as HCMV antiviral -17.
`CCCS(=O)(=O)NCCc1sc2nc(-c3ccc(F)cc3)nn2c1C` gave HCMV antiviral -71*, FMDV antiviral -17%, VACV Venus inh inconclusive and Vaccinia mCherry inconclusive.
Screening O=C(Nc1nc2c(F)cc(F)cc2s1)c1ccc([N+](=O)[O-])o1 returned HCV inhibitor -17%, HCMV antiviral 9, FMDV antiviral -4%, VACV Venus inh 10µM*, Giardia FBPA inh -18% and Vaccinia mCherry 13µM*.
CCCCCCCNC(=O)C1(CC2CC(c3cccc(Br)c3)=NO2)CCN(C(=O)Cc2ccc(F)cc2)CC1 (centres undefined) was read as HCV inhibitor -19%, FMDV antiviral -18%, VACV Venus inh -30% and Vaccinia mCherry -1%.
CCNc1ccc(C(=O)OCC(=O)NC(C)c2ccccc2)cc1[N+](=O)[O-] (centres undefined) was read as HCV inhibitor inconclusive, HCMV antiviral -66*, FMDV antiviral -21%, VACV Venus inh -24%, Giardia FBPA inh 4% and Vaccinia mCherry -11%.
`COc1ccccc1-c1nnc(SCC(=O)c2ccc(Cl)cc2)n1-c1ccccc1` gave HCMV antiviral -18, FMDV antiviral -15%, VACV Venus inh -20% and Vaccinia mCherry -25%.
Screening CCC1CCCCN1C(=O)Cn1c(=O)n(CC2CCC(C(=O)NC)CC2)c(=O)c2sccc21 (centres undefined) returned HCMV antiviral 3, FMDV antiviral -24%, VACV Venus inh -5% and Vaccinia mCherry -9%.
`O=C(CN1CCOCC1)N1c2ccccc2Sc2ccc(Cl)cc21` gave HCMV antiviral 13, FMDV antiviral 0%, VACV Venus inh -15% and Vaccinia mCherry -11%.
`CCOC(=O)CCCCCC(=O)Nc1ccc2c(c1)CC(=O)N([C@H](C)CO)C[C@@H](C)[C@H](CN(C)Cc1ccc3c(c1)OCO3)O2` gave HCV inhibitor 16%, HCMV antiviral 18, FMDV antiviral -16%, VACV Venus inh -20% and Vaccinia mCherry inactive.
For c1cc(Nc2ncnc3sc4c(c23)CCC4)ccn1 the results were HCV inhibitor 12%, HCMV antiviral -63*, FMDV antiviral -16%, VACV Venus inh -3%, Giardia FBPA inh 6% and Vaccinia mCherry -12%.
Screening CC(C)Cc1nnc(NC(=O)CCC(=O)N2CCN(Cc3ccc(F)cc3)CC2)s1 returned HCV inhibitor 22µM*, HCMV antiviral -29, FMDV antiviral 0% and Giardia FBPA inh 3%.
For COc1ccc(-c2coc3c(C(=O)Nc4cc(OC)c(OC)c(OC)c4)cccc23)c(C)c1 the results were HCMV antiviral -65*, FMDV antiviral inconclusive, VACV Venus inh inconclusive and Vaccinia mCherry -17%.
CC(=O)c1cccc(S(=O)(=O)N2CCCC(c3nc4c(nnn4Cc4cccc(Cl)c4)c(=O)[nH]3)C2)c1 (centres undefined) was read as HCV inhibitor inconclusive, HCMV antiviral 30, FMDV antiviral -20%, VACV Venus inh -18%, Giardia FBPA inh 7% and Vaccinia mCherry inactive.
Screening Cc1oc(S(=O)(=O)N(C)C)cc1C(=O)Nc1ccc(Cl)cc1 returned HCV inhibitor inconclusive, HCMV antiviral -19, FMDV antiviral -26% and Giardia FBPA inh 3%.
For Cc1ccc2c(c1)CN(C(=O)CC(c1ccccc1)c1ccco1)CC(C)O2 (centres undefined) the results were FMDV antiviral -6%, VACV Venus inh -26% and Vaccinia mCherry inconclusive.
Screening O=C(CCc1ccccc1)Nc1ccnn1C1CCN(C/C=C/c2ccccc2)CC1 returned HCV inhibitor -21%, HCMV antiviral -10, FMDV antiviral -26% and Giardia FBPA inh 1%.
`Cc1cccnc1Nc1nc(-c2ccc(O)cc2)cs1` gave HCV inhibitor 10µM*, HCMV antiviral 63, VACV Venus inh -5%, Giardia FBPA inh -14% and Vaccinia mCherry inactive.
`C/C(=N\NC(=O)c1ccccc1)c1c(C)[nH]n(-c2ccccc2)c1=O` gave HCV inhibitor inconclusive, HCMV antiviral -97*, FMDV antiviral -3%, VACV Venus inh inconclusive, Giardia FBPA inh 5% and Vaccinia mCherry inconclusive.
`CCCC(CCC)C(=O)Nc1ccc2c(c1)N(C(=O)CCN1CCN(C)CC1)c1ccccc1CC2` gave HCV inhibitor inconclusive, HCMV antiviral -29, FMDV antiviral -18%, VACV Venus inh -11%, Giardia FBPA inh -6% and Vaccinia mCherry -9%.
Screening COc1ccc2c(c1C)CCC(C)(C#N)C2=O (centres undefined) returned HCV inhibitor -11%, HCMV antiviral -14, FMDV antiviral -13%, VACV Venus inh -15% and Vaccinia mCherry -12%.
`C(CCN1CCOCC1)CN1CCOCC1` gave HCMV antiviral 62, FMDV antiviral -1%, VACV Venus inh -2% and Vaccinia mCherry 43%.
`CC(=O)c1ccccc1-c1ccc2c(c1)CC(CNC(=O)Cc1c[nH]c3ccccc13)O2` (centres undefined) gave FMDV antiviral 0%, VACV Venus inh -8% and Vaccinia mCherry -20%.
For COc1ccc(-c2nc(CN3CCN(c4ccccc4OC)CC3)c(C)o2)cc1 the results were HCV inhibitor inconclusive, HCMV antiviral inconclusive, FMDV antiviral 28µM*, VACV Venus inh -29%, Giardia FBPA inh -3% and Vaccinia mCherry -29%.
